# Screens deposited in PubChem BioAssay by National Center for Advancing Translational Sciences (NCATS).
# In the library only some 2.4% were active in any assay of this set; here they are far more common.
# D2 ag-1 – human D2 receptor agonism in beta-arrestin assay. DiscoveRx PathHunter D2 beta-arrestin, luminescence, 90 min; 100% = 57 uM dopamine signal. P14416. AID 624465. activation, % (concentration not given with the values). 360,000 compounds, 0.084% hits; in the data active = activation above about 40%; inconclusive = between about 15% and that limit
# Target sequence (P14416 whole entry, looked up): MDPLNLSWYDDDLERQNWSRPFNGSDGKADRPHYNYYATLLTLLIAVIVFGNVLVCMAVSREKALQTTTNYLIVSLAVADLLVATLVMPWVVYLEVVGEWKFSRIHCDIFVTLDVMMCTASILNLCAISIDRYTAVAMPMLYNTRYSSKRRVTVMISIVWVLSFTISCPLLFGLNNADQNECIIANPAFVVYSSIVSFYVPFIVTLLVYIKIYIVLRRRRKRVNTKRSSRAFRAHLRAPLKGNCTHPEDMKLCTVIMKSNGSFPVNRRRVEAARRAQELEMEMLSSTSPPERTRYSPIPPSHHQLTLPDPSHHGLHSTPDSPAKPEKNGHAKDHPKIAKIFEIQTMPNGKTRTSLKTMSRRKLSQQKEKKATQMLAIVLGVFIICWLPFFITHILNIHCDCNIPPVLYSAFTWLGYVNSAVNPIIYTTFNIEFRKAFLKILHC
#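 DiscoveRx PathHunter D2 beta-arrestin cells (2,100/well) attached overnight, then compound-stimulated 90 min at 37 C in HBSS/10 mM HEPES/0.1% Tween-20 buffer; beta-galactosidase complementation read by luminescence after 1 h at ambient temperature. Dopamine 57 uM final (EC100) as control.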
# D2 antag – antagonizes the human D2 dopamine receptor; P14416; HEK293 TREx D2 cells, calcium flux, dopamine EC80; inhibition, % at 10 µM; 340,000 compounds, 2% hits; in the data active = inhibition above about 30%; inactive = below that, where a call was filed; also: 0% is about no effect
#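 Dopamine at EC80 is the agonist stimulus; test compounds precede it by 180 s. Calcium flux read kinetically in a force-coupled, inducible HEK293 T-REx D2 cell line.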
# D2 PAM-1 – potentiates the human D2 dopamine receptor allosterically; P14416; DiscoveRx D2 beta-arrestin cells, luminescence, 90 min; 100% = 57 uM dopamine signal; potentiation, % (concentration not given with the values); 360,000 compounds, 0.23% hits; AID 624464; in the data active = potentiation above about 50%; inconclusive = mostly about 30% to 49%
#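 PathHunter D2 cells, attached overnight at 37 deg C, received compound in DMSO plus dopamine at EC20 (50 nM final) for 90 min at 37 deg C. Beta-arrestin recruitment was read as luminescence after 1 h with detection reagent at ambient temperature.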
# D2 PAM-2 – D2 dopamine receptor (human) potentiation | P14416 | HEK293 T-REx D2, calcium flux, EC20 dopamine potentiation | potentiation, % at 10 µM | 340,000 compounds, 0.34% hits;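 active = potentiation over 3 SD above the plate norm, cut at about 30% in these data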; also: 0% is about no effect
#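 Cells plated with tetracycline inducer and held overnight at 30 C; calcium dye loaded 30–90 min at room temperature; baseline taken, compound added and read 180 s; EC20 dopamine then added and read 180 s.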
# D2 ag-2 – agonists of human D2 dopamine receptor | P14416 | HEK293 T-REx D2 cells, calcium flux agonist mode | activation, % at 2 µM | 340,000 compounds, 0.53% hits | AID 485358;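 active = activation over 3 SD above normal in the single-dose calcium agonist read, cut at about 30% in these data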; also: 0% is about no effect
#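 In this primary screen, compounds producing a positive calcium signal within 180 s of addition to tetracycline-induced, force-coupled HEK293 Trex D2 cells are flagged; cells are dye-loaded with a no-wash calcium kit beforehand.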
# Active calls of the source: *; ? = inconclusive; . = no result shown; ! = a repeat was not active.
SMILES,D2 ag-1,D2 antag,D2 PAM-1,D2 PAM-2,D2 ag-2
Cc1ccc(-n2nc3c(N4CCC(C(=O)N5CCCCC5)CC4)nnc(C)c3c2C)cc1,.,.,.,-4,0
CC(C)CCOC(=O)C1C2C=CC3(CN(Cc4cccs4)C(=O)C13)O2 (stereo not given),2,33*,-2,0,-1
CCCN(C(=O)c1c(-c2ccccc2)noc1C)c1c(N)n(Cc2ccccc2)c(=O)[nH]c1=O,0,65*,-2,-3,-1
O=C(CNC(=O)c1ccco1)NCC(=O)OCC(=O)c1ccc(Cl)c([N+](=O)[O-])c1,-28,5,-31,38*,0
COc1ccc(C)cc1NC(=O)CNC(c1ccccc1)c1ccccc1,-3,37*,-11,5,1
COc1ccc(OC)c(CCNC(=O)c2ccc(NC3=NC4CS(=O)(=O)CC4S3)cc2)c1 (stereo not given),-3,34*,-3,19,0
COc1ccc([N+](=O)[O-])cc1NC(=S)NC(NC(=O)Cc1ccc(OC)c(OC)c1)C(Cl)(Cl)Cl (stereo not given),-4,74*,-27,-18,-1
Cc1cc(C)c2c(n1)nn1c(NCCCN(C)C)cc(C)nc21,-2,-9,8,34*,-1
Cc1cc(N2CCCC2)ccc1/C=C1\NC(=S)N(C)C1=O,-1,10,-5,-7,36*
CC1(C)CC(=O)C2=C(C1)N(c1ccccc1)C(=O)C2(O)C(F)(F)F (stereo not given),-10,36*,-5,1,0
CC(NC(=O)[C@H](C)NC(=O)c1ccco1)c1ccc(S(N)(=O)=O)cc1 (stereo not given in full),-5,14,-3,-10,1
CC1CCCCN1C(=O)C1CCN(c2nc(-c3ccccc3)nc3c2CCC3)CC1 (stereo not given),-1,-11,-29,-5,0
O=C(Nc1ccc(Cl)cc1Cl)N1CCN(c2ncccn2)CC1,-3,-14,3,0,6
Cc1ccccc1C(=O)N1CCC(C(=O)N(C)CCOc2ccccc2)CC1,-7,-3,-4,5,0
S=C(NCCc1ccccc1)Nc1ccccc1N1CCOCC1,-5,45*,-7,1,1
N/C(=N\OC(=O)c1ccc(Cl)cc1Cl)c1cccnc1,50*,10,9,6,1
CC1=C(C(=O)Nc2ccccc2)C(c2cccnc2)n2nc(SCc3ccccc3Cl)nc2N1 (stereo not given),.,.,.,-2,0
CC1(C)C(=O)NC(=O)N1Cc1ccccc1,-3,45*,-16,-5,0
CN(Cc1ccccc1)C(=C(Cl)Cl)C(=C1NCCN1)[N+](=O)[O-],-3,34*,-9,-9,1
O=C(NCc1ccc(F)cc1)c1cc2ccccc2o1,1,-9,-1,52*,-2
O=C(NC1CCN(Cc2ccc(Cl)c(Cl)c2)CC1)c1ccccc1,2,81*,-37,-29,-2
CCOCCCn1c(SCC(=O)Nc2ccccc2Cl)nc2c(oc3ccccc32)c1=O,.,.,.,6,0
O=C(Nc1ccc(F)c(F)c1)C(c1ccccc1)N1Cc2ccccc2C1=O (stereo not given),.,.,.,3,2
CCCCn1c(N)c(N(CC)C(=O)c2cccc(F)c2)c(=O)[nH]c1=O,-5,-2,-4,-3,4
Cc1ccc(SCC(=O)NCC2COc3ccccc3O2)cc1 (stereo not given),-1,-3,-9,-7,0
SMILES,D2 ag-1,D2 antag,D2 PAM-1,D2 PAM-2,D2 ag-2
O=C1NC(=O)C(Nc2cccc3ccccc23)S1 (stereo not given),3,6,63*,4,-1
CCOC(=O)c1ccc(NC(=O)CC2C(=O)OCCN2CC)cc1 (stereo not given),-5,48*,-2,-4,-1
O=C(N/N=C/C(Br)=C/c1ccccc1)c1ccc([N+](=O)[O-])cc1,4,39*,-20,-9,0
COc1ccc(NC(=O)Cn2ccn(-c3ccc(F)c(F)c3)c(=O)c2=O)cc1Cl,.,.,.,4,0
COc1ccc(C(=O)Nc2cccc3c2CCCC3)cc1,1,-7,-1,-6,0
O=c1c2ccc(Cl)cc2[nH]c(=S)n1CCCN1CCOCC1,-5,34*,-18,-20,0
O=C(NCCOc1ccccc1)c1ccc2c(c1)S(=O)(=O)c1cc(Cl)ccc1C2=O,7,.,73*,.,.
Cc1ccc(CN(Cc2ccco2)C(=O)COc2ccc(Cl)cc2)o1,.,.,.,-6,0
COc1cccc(NC(=O)Cn2c(=O)n(-c3ccc(CC(=O)NCC4CCCO4)cc3)c(=O)c3ccccc32)c1 (stereo not given),.,.,.,-2,0
O=C1c2cccnc2C(Nc2ccc(S(=O)(=O)N3CCCCC3)cc2)N1Cc1ccccc1 (stereo not given),0,-22,3,33*,0
Cc1ccccc1CN1CCN(CC2CC3C=CC2C3)CC1 (stereo not given),-3,19,-29,-24,-1
CCCc1nnc(NC(=O)CCC(=O)N2CCN(CCOc3ccc(C)cc3)CC2)s1,0,-2,3,11,-2
COc1ccccc1CCNC(=O)C(=O)NCC(c1ccco1)S(=O)(=O)c1ccc(F)cc1 (stereo not given),.,.,.,-5,1
COC(=O)C1=C(C)NC2=C(C(=O)CC(C)(C)C2)C1c1ccccn1 (stereo not given),0,-7,3,33*,1
COc1cccc(OC)c1OCCN1CCN(C(c2ccccc2)c2ccccc2)CC1,-1,-17,-34,-20,0
CCCNC(=O)COC(=O)/C=C/c1ccc(C)o1,-3,30*,-6,-3,2
O=C(CCn1c(=O)oc2ccccc21)Nc1ccccc1,5,1,-12,-2,1
Cc1sc2nc3ccc(N4CCCCC4)nn3c(=O)c2c1C,-12,37*,-2,-9,1
CCc1ccc(C(=O)c2cn(CC(=O)Nc3ccc4c(c3)OCO4)c3ccc(OC)cc3c2=O)cc1,.,.,.,-7,0
COc1cc2c(cc1OC)C1=C(C#N)CN(C3CCCCC3)CN1CC2,4,40*,-6,2,-2
CC1CCCN(Cc2ccc(OCc3ccccc3)cc2)C1 (stereo not given),0,46*,-35,-14,-1
COc1ccccc1-n1nnnc1SCc1ccccc1,5,12,-17,-6,-1
CC(C)Cn1c(=S)[nH]c2cc(C(=O)O)ccc2c1=O,-3,31*,-8,9,1
CCCN1C2CCCC1CC(NC(=S)Nc1ccc(OC)cc1)C2 (stereo not given),-19,-10,-7,-4,0
